What all share (assay): NCI-60 one-dose screen, 48 h (100 = growth as untreated, 0 = no growth, -100 = all killed)
Common to all, as to conditions: 10 µM unless noted

The test system of test [1] is T-47D breast.
In test [2] the test system is BT-549 breast.
Test [3] concerns MDA-MB-435 melanoma.
Test [4] has as its system SW-620 colon.
Test [5] relates to HCT-116 colon.
Test [6] has as its system HCC-2998 colon.
Test [7] relates to KM12 colon.
The subject of test [8] is MCF7 breast.

About 83,000 compounds went through this panel and 20% of them were active in at least one assay; those are over-represented in the sample as a whole.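 Cell lines were cultured in 96-well plates, exposed to a single compound concentration, and assessed for percent growth 48 hours later.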 Unmarked numbers belong to inactive results. The source made the active and inactive calls. How the source made its calls: active means growth percent below 10; inactive means the rest.

Consider `CCC1CCc2nc3sc(C(=O)Nc4cccc(C)c4)c(N)c3cc2C1` (stereo not drawn), for which the growth in test [1] is 96.9%; in test [2], 86.1%; in test [3] it was -15.9% (active); in test [4], 53.2%; in test [5], 83.8%; in test [6] it was 100%. The growth in test [7] was 48.5%.

`COc1cc(/C=C2\CCCC3=C2N=C2SC(C)=NN2C3c2cc(OC)c(OC)c(OC)c2)cc(OC)c1OC` (stereo not drawn): the growth in test [1] was 37.6%; in test [3], -63.9% (active); in test [4] it was 10.3%; in test [8], 12.5%; in test [5], -71.6% (active); in test [6], 55.4%. Further, the growth in test [7] was -37.8% (active).

As for `CCCCCCCCCCCCCCCCCCOc1cccc(CCOP(=O)(O)OCC[N+](C)(C)C)c1`, the growth in test [2] is 92.5%; in test [3], 93.6%; in test [4], 94.3%; in test [8] it was 88.8%; in test [5], 70%; in test [6], 82.5%. In addition, in test [7], the growth is 50.1%.

Consider `COC(=O)[C@H]1[C@H](OC)[C@@H](OC(=O)/C=C/c2ccncc2)CC2CN3CCc4c([nH]c5cc(OC)ccc45)[C@@H]3C[C@@H]21` (stereo partly drawn), for which the growth in test [1] is 36.8%; in test [3], 77.9%; in test [4], 74%; in test [8] it was 55.9%; in test [5], 61.1%; in test [6] it was 122%. The growth in test [7] was 93.6%.

As to `CC(=O)N1Cc2ccccc2C(C)Cc2cc(Cl)ccc21` (stereo not drawn), the growth in test [1] was 100%; in test [2], 115%; in test [3], 106%; in test [4], 106%; in test [6], 100%; in test [7], 103%.

For `CC(=O)Nc1ccc(S(=O)(=O)N2C(=O)CCC2C(=O)Nc2ccc(Br)cc2)cc1` (stereo not drawn), the growth in test [1] is 1.46% (active); in test [3], 27.6%; in test [4], 38.2%; in test [8], 9.58% (active); in test [5], 19.5%; in test [6], 49.4%. Also, in test [7], the growth is 23.1%.

For the molecule `CC(=O)Nc1ccc(S(=O)(=O)NC(CCC(=O)Nc2ccc(Cl)cc2)C(=O)O)cc1` (stereo not drawn), the growth is 80.4% in test [1]; 85.2% in test [3]; 99.6% in test [4]; 84.8% in test [8]; 102% in test [5]; 103% in test [6]. The growth in test [7] is 94.5%.

On to `NC(=O)NC(=O)/C=C/C(=O)OCCCl`, for which the growth in test [1] is 69%; in test [2], 106%; in test [3] it was 101%; in test [4] it was 102%; in test [5] it was 104%; in test [6] it was 99.8%. Further, the growth in test [7] was 110%.

As for `O=C(N/N=C/c1c(Cl)cccc1Cl)c1ccccc1Nc1ccnc(C(F)(F)F)c1`, the growth in test [1] is 51.8%; in test [3], 82.9%; in test [4], 86.3%; in test [8], 46%; in test [5] it was 64.9%; in test [6] it was 71.5%. In addition, in test [7], the growth was 74.7%.

As to `CCCCCCCCCCn1cc[n+](C)c1`, the growth in test [1] was 24.6%; in test [3] it was 7.98% (active); in test [4], 44.1%; in test [8], 3.94% (active); in test [5] it was 17.6%; in test [6] it was 31.1%. The growth in test [7] is 14%.

For the molecule `COc1ccc(C2=NN(c3ccc(S(N)(=O)=O)cc3)C(c3cn(-c4ccccc4)nc3-c3ccc(Cl)cc3)C2)cc1` (stereo not drawn), the growth is 67.1% in test [1]; 79.3% in test [3]; 101% in test [4]; 66.7% in test [8]; 74.5% in test [5]; 98.2% in test [6]. Besides, the growth in test [7] is 88.6%.

For the molecule `CCC(c1ccc(OC)cc1)C(CC)c1ccc(O)c(CN2CCCC2)c1` (stereo not drawn), the growth was -33% (active) in test [1]; 2.58% (active) in test [2]; -31.6% (active) in test [3]; 0.333% (active) in test [4]; 35.9% in test [5]; -83% (active) in test [6]. The growth in test [7] is 27.9%.

Consider `c1ccc2nc(-c3ccc4ccccc4n3)ccc2c1`, for which the growth is 93.7% in test [2]; 91.9% in test [3]; 100% in test [4]; 88.7% in test [5]; 101% in test [6]; 90.4% in test [7].

As for `COc1cccc2cc(-c3cc4ccccc4[nH]3)/c(=N/C(=S)Nc3ccccc3)oc12`, the growth in test [2] was 95.2%; in test [3] it was 87.9%; in test [4], 74.1%; in test [8] it was 79.5%; in test [5], 59.6%; in test [6], 82.6%. Moreover, the growth in test [7] is 88.3%.

On to `CC[C@H](C)[C@@H]1NC(=O)[C@H]([C@@H](C)O)NC(=O)C(Cc2ccccc2)NC(=O)[C@@H]2CCCN2C(=O)C(C(C)C)NC(=O)C(Cc2ccccc2)NC(=O)CNC(=O)[C@@H]2CCCN2C1=O` (stereo partly drawn), for which the growth in test [3] is 74%; in test [4] it was 68.3%; in test [8], 67.4%; in test [5], 18.8%; in test [6], 88.2%; in test [7], 59.2%.

Regarding `CCN1C(=O)N(CC)C2C1NN=c1s/c(=C\c3ccccn3)c(=O)n12` (stereo not drawn), the growth in test [2] was 80%; in test [3] it was -62.1% (active); in test [4] it was 23.7%; in test [8], 22.5%; in test [5] it was 23.6%; in test [6], 65.8%. In test [7], the growth was 26%.

For `COc1cccc2cc(-c3cc4ccccc4[nH]3)c(=NC(=O)c3ccc(Cl)cc3)oc12`, the growth in test [2] was 62.7%; in test [3], 33.1%; in test [4] it was 7.3% (active); in test [8], 73.5%; in test [5], 26.9%; in test [6], 75.7%. For the same molecule, the growth in test [7] was 33.9%.

For the molecule `COc1ccc(/C=c2\sc3n(c2=O)C2C(NN=3)N(C)C(=O)N2C)cc1` (stereo not drawn), the growth in test [2] was 75.3%; in test [3], -60.6% (active); in test [4], 23.5%; in test [8], 22.7%; in test [5], 22.5%; in test [6], 54.9%. In test [7], the growth was 22.8%.
